# Records with an inconclusive call do not appear. Active and inactive are the calls of the source. Rule for the calls: active = hit-call score of the fitted dose curve at least 0.9, where 1 is the maximum; inconclusive = response in the unintended direction; inactive = score below 0.9.
# Columns and labels:
# [1] = biological target: chimpanzee Androgen Receptor (AR), AR (gene 747460) (UniProt O97775); assay: NVS_NR_cAR: NovaScreen (NVS) Nuclear Receptor Binding Assay for chimpanzee Androgen Receptor (AR) (AID 2283346);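 note: radioligand displacement from AR measured by scintillation counting in a cell-free assay; a loss of bound radioligand signal versus DMSO counts as binding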
# In short: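 Cell-free competition binding with insect-cell (Sf9/Sf21) extracted chimpanzee AR; scintillation signal from lysate at 72 h. Screened in duplicate at 25 uM, then concentration-response for actives; fitting relative to DMSO.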
# [2] = biological target: Androgen Receptor/SRC-1 Co-activator, AR (gene 367) (UniProt P10275); assay: OT_AR_ARSRC1_0960: Odyssey Thera (OT) 16-hour HEK293T Protein-Complementation Assay for Androgen Receptor/SRC-1 Co-activator (AID 2283353);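 note: actives raise the signal above DMSO so potency reflects increased AR and SRC-1 complex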
# In short: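 HEK293T cells stably expressing AR and SRC-1 fused to Venus YFP fragments, imaged 16 h after dosing. Nuclear/cytoplasmic fluorescence ratio at 488 nm from at least 400 cells per image; gain of signal relative to DMSO.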
# [3] = biological target: Androgen Receptor/SRC-1 Co-activator, AR (gene 367) (UniProt P10275); assay: OT_AR_ARSRC1_0480: Odyssey Thera (OT) 8-hour HEK293T Protein-Complementation Assay for Androgen Receptor/SRC-1 Co-activator (AID 2283354);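 note: hits raise the complementation signal above DMSO so AC50 marks enhancers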
# In short: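 Measures AR/SRC-1 binding by Venus YFP fragment complementation in HEK293T stable lines at 8 h post-dose. Imaging quantifies the 488nm nucleus/cytoplasm ratio in ≥400 cells; DMSO defines baseline.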
# [4] = biological target: Estrogen receptor beta (Homo sapiens) (UniProt Q92731); assay: OT_ER_ERbERb_0480: Odyssey Thera (OT) 8-hour HEK293T Protein-Complementation Assay for Estrogen Receptor-beta/-beta Homodimer (AID 2283357);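 note: active means signal gain over DMSO baseline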
# In short: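 Cells (HEK293T, stable ER-beta LBD PCA pair) are treated 8 hours, fixed and Draq5-stained; signal is fluorescence intensity increase relative to vehicle, fitted in the gain direction.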
# [5] = biological target: Estrogen receptor (Homo sapiens) (UniProt P03372); assay: OT_ER_ERaERa_1440: Odyssey Thera (OT) 24-hour HEK293T Protein-Complementation Assay for Estrogen Receptor-alpha/-alpha Homodimer (AID 2283349);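 note: hits raise fluorescence above DMSO for agonists and antagonists alike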
# In short: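 Protein-fragment complementation between two human ERα ligand-binding domains (aa 310-547) in stably transfected HEK293T cells was monitored after 24 h treatment, using fluorescence intensity relative to vehicle controls.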
# [6] = biological target: Estrogen receptor (Homo sapiens) (UniProt P03372); assay: OT_ER_ERaERa_0480: Odyssey Thera (OT) 8-hour HEK293T Protein-Complementation Assay for Estrogen Receptor-alpha/-alpha Homodimer (AID 2283351);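 note: rise in fluorescence from reassembled reporter fragments on ERα LBD homodimer in nucleus or whole cell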
# In short: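 The readout is complementation of fragments fused to the human ER alpha ligand-binding domain (aa 310-547), stably expressed in HEK293T cells. After 8 h of exposure, the increase in nuclear/cytoplasmic fluorescence was measured by laser scanning cytometry and fitted relative to DMSO.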
# [7] = biological target: bovine Estrogen Receptor (ER), ESR1 (gene 407238) (UniProt P49884); assay: NVS_NR_bER: NovaScreen (NVS) Nuclear Receptor Binding Assay for bovine Estrogen Receptor (ER) (AID 2283345);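 note: actives lower the bound radioligand count which means they displace the ER ligand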
# In short: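 Displacement of a radioligand from estrogen receptor in bovine uterine membrane preparations; scintillation signal taken at 18 hours, DMSO as baseline. Single-concentration duplicates (25 uM) preceded concentration-response follow-up of actives.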
# [8] = biological target: T1, Estrogen receptor (Homo sapiens) + Estrogen receptor beta (Homo sapiens) (UniProt P03372+Q92731); assay: OT_ER_ERaERb_1440: Odyssey Thera (OT) 24-hour HEK293T Protein-Complementation Assay for Estrogen Receptor-alpha/-beta Homodimer (AID 2283356);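 note: heteromer of ER alpha and ER beta binding domains; hits raise reporter fluorescence and both agonists and antagonists give an increase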
# In short: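 Stable HEK293T PCA line, ERα LBD 310-547 + ERβ LBD 263-489 fused to reporter fragments; 24 h treatment; fluorescence read by laser scanning cytometry; positive fitting direction relative to DMSO.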
# [9] = system: NCBI gene 100848466; assay: NVS_NR_bPR: NovaScreen (NVS) Nuclear Receptor Binding Assay for bovine Progextron Receptor (PR) (AID 2283343)
# In short: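 Membranes from bovine uterus; radiolabelled ligand plus test chemical; 18 h; scintillation read-out. Activity = signal loss vs DMSO. Primary: 25 uM, duplicate; secondary: concentration series.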
# [10] = biological target: T1, Estrogen receptor (Homo sapiens) + Estrogen receptor beta (Homo sapiens); assay: OT_ER_ERaERb_0480: Odyssey Thera (OT) 8-hour HEK293T Protein-Complementation Assay for Estrogen Receptor-alpha/-beta Heterodimer (AID 2283352)
# In short: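 Compound added to HEK293T cells carrying split-reporter-tagged ER-alpha and ER-beta LBDs, incubated 8 hours, then imaged by laser scanning cytometer. Signal rise in nucleus, or nucleus and cytoplasm, over vehicle was fitted in the positive direction.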
# [11] = biological target: human Peroxisome Proliferator-activated Receptor alpha (PPARa), PPARA (gene 5465) (UniProt Q07869); assay: NVS_NR_hPPARa: NovaScreen (NVS) Nuclear Receptor Binding Assay for human Peroxisome Proliferator-activated Receptor alpha (PPARa) (AID 2283359);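 note: activity means loss of TR-FRET signal versus DMSO baseline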
# In short: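 Chemicals were first screened in duplicate at 25 uM, and active ones were retested across concentration series. Binding was monitored by TR-FRET one hour after dosing, with decreased signal against DMSO counted as activity.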
# [12] = biological target: Retinoic acid receptor alpha (Homo sapiens) (UniProt P10276); assay: NVS_NR_hRAR_Antagonist: NovaScreen (NVS) Nuclear Receptor Binding Assay for human Retinoic Acid Alpha Receptor Antagonism (RAR) (AID 2283358)
# In short: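 TR-FRET, cell-free, antagonist format; 2 h incubation after dosing; DMSO = baseline; signal loss fitted; 25 uM duplicate primary, then conc. series.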
# [13] = biological target: human Thyroid Receptor Alpha (TRa), THRA (gene 7067) (UniProt P10827); assay: NVS_NR_hTRa_Antagonist: NovaScreen (NVS) Nuclear Receptor Binding Assay for human Thyroid Receptor Alpha Antagonism (TRa) (AID 2283362);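 note: activity is loss of signal relative to DMSO baseline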
# In short: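 Extracted protein, cell-free; 1 h incubation after dosing; AlphaLISA chemiluminescence binding readout. DMSO = baseline/neg ctrl; signal loss = activity. Primary: duplicate, 25 uM; secondary: conc. series on actives.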
# [14] = biological target: Retinoic acid receptor alpha (Homo sapiens) (UniProt P10276); assay: NVS_NR_hRARa_Agonist: NovaScreen (NVS) Nuclear Receptor Binding Assay for human Retinoic Acid Alpha Receptor Agonism (RAR) (AID 2283361)
# In short: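 Readout is time-resolved fluorescence resonance energy transfer after a 2 h exposure of cell-free extracted receptor protein. Initial testing used 25 uM in duplicate, with concentration-response follow-up for active chemicals.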
# [15] = biological target: rat Mineralocorticoid Receptor (MR), Nr3c2 (gene 25672) (UniProt P22199); assay: NVS_NR_rMR: NovaScreen (NVS) Nuclear Receptor Binding Assay for rat Mineralocorticoid Receptor (MR) (AID 2283355)
# In short: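 Adrenalectomized rat brain supernatant was dosed with test chemical, then radioligand binding was measured by scintillation counting at 24 h. Initial testing ran in duplicate at 25 uM, followed by concentration series for actives.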
# Sequence of human Peroxisome Proliferator-activated Receptor alpha (PPARa), PPARA (gene 5465) (Q07869 whole entry, looked up): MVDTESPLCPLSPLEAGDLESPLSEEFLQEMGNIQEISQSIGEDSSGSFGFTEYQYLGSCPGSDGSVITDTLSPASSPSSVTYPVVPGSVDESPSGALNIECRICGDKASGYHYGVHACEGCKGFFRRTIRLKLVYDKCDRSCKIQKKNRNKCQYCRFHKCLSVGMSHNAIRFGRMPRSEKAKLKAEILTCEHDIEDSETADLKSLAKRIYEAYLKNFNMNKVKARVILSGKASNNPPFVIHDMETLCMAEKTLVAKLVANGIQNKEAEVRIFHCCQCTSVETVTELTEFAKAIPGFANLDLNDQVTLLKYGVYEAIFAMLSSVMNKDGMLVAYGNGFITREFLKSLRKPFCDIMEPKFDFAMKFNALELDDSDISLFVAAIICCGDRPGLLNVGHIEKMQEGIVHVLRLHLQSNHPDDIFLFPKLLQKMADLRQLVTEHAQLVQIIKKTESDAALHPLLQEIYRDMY
# Sequence of Estrogen receptor (Homo sapiens) (P03372 whole entry, looked up, the tested form may be a part): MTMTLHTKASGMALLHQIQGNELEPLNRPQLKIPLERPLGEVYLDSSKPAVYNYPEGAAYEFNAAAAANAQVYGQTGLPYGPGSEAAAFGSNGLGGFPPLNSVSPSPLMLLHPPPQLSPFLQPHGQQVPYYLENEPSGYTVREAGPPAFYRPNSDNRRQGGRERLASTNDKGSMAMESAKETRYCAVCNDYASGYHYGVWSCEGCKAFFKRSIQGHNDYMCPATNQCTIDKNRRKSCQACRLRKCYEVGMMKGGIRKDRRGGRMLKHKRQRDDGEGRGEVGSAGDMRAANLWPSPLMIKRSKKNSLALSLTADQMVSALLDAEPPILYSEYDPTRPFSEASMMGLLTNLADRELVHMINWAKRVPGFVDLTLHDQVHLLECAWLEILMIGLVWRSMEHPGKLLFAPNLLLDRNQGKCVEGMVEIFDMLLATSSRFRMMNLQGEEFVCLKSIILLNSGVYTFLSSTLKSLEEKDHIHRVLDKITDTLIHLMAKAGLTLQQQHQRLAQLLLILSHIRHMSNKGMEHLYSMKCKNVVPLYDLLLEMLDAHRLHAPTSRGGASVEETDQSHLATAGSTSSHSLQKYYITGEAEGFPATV
# T1 sequence (P03372 whole entry, looked up, the tested form may be a part): as above
# T1 sequence (Q92731 whole entry, looked up, the tested form may be a part): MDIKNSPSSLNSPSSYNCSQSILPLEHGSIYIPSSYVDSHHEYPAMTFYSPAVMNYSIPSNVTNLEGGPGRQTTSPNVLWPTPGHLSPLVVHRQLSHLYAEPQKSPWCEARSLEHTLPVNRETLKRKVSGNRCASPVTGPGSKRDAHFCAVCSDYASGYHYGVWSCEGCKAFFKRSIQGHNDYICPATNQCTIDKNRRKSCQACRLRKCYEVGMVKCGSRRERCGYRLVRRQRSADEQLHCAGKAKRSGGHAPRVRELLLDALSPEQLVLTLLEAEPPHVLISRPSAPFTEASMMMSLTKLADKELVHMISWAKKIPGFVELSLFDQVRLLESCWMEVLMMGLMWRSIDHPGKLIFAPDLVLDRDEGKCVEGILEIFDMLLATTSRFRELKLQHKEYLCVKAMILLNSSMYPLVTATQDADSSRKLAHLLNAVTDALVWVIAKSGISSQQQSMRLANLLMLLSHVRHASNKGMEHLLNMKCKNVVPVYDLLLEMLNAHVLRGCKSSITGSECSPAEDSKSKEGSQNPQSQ
# Sequence of Estrogen receptor beta (Homo sapiens) (Q92731 whole entry, looked up, the tested form may be a part): as above
# Sequence of Androgen Receptor/SRC-1 Co-activator, AR (gene 367) (P10275 whole entry, looked up, the tested form may be a part): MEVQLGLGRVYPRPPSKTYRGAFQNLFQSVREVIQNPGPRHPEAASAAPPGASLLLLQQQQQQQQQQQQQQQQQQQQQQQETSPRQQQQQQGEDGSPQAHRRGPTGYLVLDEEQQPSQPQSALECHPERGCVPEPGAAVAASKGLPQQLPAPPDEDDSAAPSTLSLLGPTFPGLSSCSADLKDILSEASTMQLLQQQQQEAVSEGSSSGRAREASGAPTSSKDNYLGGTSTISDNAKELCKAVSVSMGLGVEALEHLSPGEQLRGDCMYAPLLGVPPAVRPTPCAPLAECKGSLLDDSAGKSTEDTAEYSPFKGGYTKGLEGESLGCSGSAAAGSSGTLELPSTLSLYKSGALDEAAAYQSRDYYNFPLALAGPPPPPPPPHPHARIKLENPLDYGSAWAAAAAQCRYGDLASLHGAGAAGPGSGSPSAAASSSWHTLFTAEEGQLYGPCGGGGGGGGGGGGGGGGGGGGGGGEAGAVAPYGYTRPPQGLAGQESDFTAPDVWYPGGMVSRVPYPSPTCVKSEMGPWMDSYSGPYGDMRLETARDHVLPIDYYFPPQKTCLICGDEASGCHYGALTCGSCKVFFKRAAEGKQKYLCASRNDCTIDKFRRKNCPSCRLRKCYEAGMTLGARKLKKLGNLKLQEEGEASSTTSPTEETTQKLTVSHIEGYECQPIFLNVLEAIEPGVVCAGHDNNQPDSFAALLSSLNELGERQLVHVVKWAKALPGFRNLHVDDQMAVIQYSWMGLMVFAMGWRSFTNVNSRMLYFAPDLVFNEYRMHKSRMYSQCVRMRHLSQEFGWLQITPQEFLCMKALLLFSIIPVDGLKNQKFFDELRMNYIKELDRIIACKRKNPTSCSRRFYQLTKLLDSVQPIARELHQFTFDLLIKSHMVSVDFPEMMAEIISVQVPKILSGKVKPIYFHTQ
# Sequence of bovine Estrogen Receptor (ER), ESR1 (gene 407238) (P49884 whole entry, looked up): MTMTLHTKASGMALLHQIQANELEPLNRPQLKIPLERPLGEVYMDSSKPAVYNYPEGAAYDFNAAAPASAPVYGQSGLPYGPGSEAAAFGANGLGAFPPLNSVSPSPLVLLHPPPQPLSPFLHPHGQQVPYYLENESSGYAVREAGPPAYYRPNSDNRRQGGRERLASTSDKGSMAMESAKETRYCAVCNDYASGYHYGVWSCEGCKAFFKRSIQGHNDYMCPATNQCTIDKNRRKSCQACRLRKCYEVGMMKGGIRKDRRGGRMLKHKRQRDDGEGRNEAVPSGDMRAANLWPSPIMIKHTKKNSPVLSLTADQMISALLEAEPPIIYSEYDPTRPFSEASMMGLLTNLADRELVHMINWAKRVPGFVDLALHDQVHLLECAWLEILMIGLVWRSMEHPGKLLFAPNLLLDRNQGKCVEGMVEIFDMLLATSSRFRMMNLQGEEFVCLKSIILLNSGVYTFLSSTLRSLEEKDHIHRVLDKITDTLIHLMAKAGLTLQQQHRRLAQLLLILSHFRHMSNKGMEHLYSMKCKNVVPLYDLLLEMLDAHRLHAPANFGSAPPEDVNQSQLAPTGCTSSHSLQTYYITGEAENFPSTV
# Sequence of Retinoic acid receptor alpha (Homo sapiens) (P10276 whole entry, looked up): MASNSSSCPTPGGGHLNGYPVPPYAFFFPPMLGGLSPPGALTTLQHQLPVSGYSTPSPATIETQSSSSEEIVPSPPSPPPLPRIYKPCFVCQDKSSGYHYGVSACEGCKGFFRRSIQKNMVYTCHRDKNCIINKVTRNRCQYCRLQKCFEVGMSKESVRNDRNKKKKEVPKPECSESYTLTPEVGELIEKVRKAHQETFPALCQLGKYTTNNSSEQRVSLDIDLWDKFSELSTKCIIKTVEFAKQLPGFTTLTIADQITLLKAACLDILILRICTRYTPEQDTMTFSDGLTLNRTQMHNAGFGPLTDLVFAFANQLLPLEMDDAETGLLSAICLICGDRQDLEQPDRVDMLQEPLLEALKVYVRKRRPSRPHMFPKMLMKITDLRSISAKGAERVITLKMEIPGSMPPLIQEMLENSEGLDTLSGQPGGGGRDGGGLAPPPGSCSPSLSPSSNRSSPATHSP
# Sequence of chimpanzee Androgen Receptor (AR), AR (gene 747460) (O97775 whole entry, looked up): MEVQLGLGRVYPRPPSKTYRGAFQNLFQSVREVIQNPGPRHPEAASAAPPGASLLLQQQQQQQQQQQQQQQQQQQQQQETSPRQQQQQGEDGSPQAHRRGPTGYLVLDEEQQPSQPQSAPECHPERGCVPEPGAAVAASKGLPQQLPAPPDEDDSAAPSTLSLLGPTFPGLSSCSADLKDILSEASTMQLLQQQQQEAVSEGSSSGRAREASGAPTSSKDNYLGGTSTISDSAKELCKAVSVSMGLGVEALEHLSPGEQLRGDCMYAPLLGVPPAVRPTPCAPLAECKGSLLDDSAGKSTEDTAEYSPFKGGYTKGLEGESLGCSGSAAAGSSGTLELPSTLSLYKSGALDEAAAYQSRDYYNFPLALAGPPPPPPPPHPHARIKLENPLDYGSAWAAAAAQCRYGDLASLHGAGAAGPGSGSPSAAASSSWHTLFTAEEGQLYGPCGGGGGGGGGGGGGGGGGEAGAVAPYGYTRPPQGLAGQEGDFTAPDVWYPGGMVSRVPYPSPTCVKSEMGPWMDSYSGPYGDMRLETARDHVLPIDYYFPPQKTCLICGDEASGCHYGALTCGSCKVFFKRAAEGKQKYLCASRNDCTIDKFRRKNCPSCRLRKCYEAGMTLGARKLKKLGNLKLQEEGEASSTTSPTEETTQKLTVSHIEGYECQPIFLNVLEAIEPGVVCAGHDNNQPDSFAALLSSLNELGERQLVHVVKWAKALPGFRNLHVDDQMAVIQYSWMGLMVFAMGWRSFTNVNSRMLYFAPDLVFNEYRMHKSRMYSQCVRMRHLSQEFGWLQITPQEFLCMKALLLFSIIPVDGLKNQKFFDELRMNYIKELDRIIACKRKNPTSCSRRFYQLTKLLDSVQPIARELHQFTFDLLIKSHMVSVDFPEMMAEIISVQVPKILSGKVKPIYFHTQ
compound,measurement,setting,value
Nc1ccc([N+](=O)[O-])cc1,AC50,[1],25 µM (active)
same,outcome,[2],inactive
same,outcome,[3],inactive
same,outcome,[4],inactive
COc1cc(C=O)cc2c1[C@H](COC(N)=O)[C@]1(OC(C)=O)ON2C[C@H]2[C@@H]1N2C(C)=O,outcome,[5],inactive
same,outcome,[6],inactive
Brc1ccc(Oc2ccccc2)cc1,outcome,[7],inactive
same,outcome,[5],inactive
same,outcome,[6],inactive
N#CC(Br)Br,outcome,[7],inactive
same,outcome,[5],inactive
same,outcome,[6],inactive
same,outcome,[8],inactive
same,outcome,[4],inactive
Nc1ccc(N=Nc2ccccc2)cc1,outcome,[9],inactive
same,outcome,[7],inactive
same,AC50,[5],80.4 µM (active)
same,outcome,[6],inactive
same,AC50,[10],29 µM (active)
same,AC50,[8],39.4 µM (active)
same,AC50,[4],34.6 µM (active)
CNC(=O)Oc1cccc2c1OC(C)(C)C2,outcome,[5],inactive
same,outcome,[6],inactive
same,outcome,[10],inactive
same,outcome,[2],inactive
same,outcome,[3],inactive
same,outcome,[8],inactive
same,outcome,[4],inactive
Nc1ccc(Oc2ccc(N)cc2)cc1,outcome,[1],inactive
same,outcome,[4],inactive
same,outcome,[11],inactive
CCOc1cccc(C2(N3CCN(c4ccccc4)CC3)CCC(C)CC2)c1 (centres undefined),outcome,[5],inactive
same,outcome,[6],inactive
CCC12COCN1COC2,outcome,[5],inactive
same,outcome,[6],inactive
CC(O)CCO (centres undefined),outcome,[4],inactive
CCN(CC)CCO,outcome,[4],inactive
COC(=O)c1ccccc1N,outcome,[4],inactive
O=[N+]([O-])c1ccc(Oc2ccc(Cl)cc2Cl)cc1,outcome,[4],inactive
Clc1ccc(Cl)c(Cl)c1,outcome,[4],inactive
CC(C)(OOC(C)(C)c1ccccc1)c1ccccc1,AC50,[2],76.2 µM (active)
same,AC50,[3],71.1 µM (active)
same,AC50,[4],3.31 µM (active)
CC(C)(C)OOC(=O)c1ccccc1,outcome,[4],inactive
same,outcome,[11],inactive
ClCCOCCCl,outcome,[4],inactive
Clc1ccccc1Cl,outcome,[4],inactive
c1ccc2c(c1)oc1ccccc12,outcome,[4],inactive
CCN(CC)N=O,outcome,[12],inactive
same,outcome,[11],inactive
CO[C@@H]1[C@H](OC(=O)NC(=O)CCl)CC[C@]2(CO2)[C@H]1[C@@]1(C)O[C@@H]1CC=C(C)C,outcome,[5],inactive
same,outcome,[6],inactive
same,AC50,[2],10.7 µM (active)
same,AC50,[3],20.1 µM (active)
same,outcome,[8],inactive
same,outcome,[4],inactive
OCCCBr,outcome,[5],inactive
same,outcome,[6],inactive
same,outcome,[10],inactive
same,outcome,[8],inactive
same,outcome,[4],inactive
CN(C)c1ccccc1,outcome,[4],inactive
C=CCc1ccc2c(c1)OCO2,outcome,[4],inactive
same,outcome,[11],inactive
c1ccc(NNc2ccccc2)cc1,outcome,[4],inactive
same,outcome,[11],inactive
Nc1cc(Cl)cc(C(=O)O)c1Cl,outcome,[4],inactive
Cc1cc(N=Nc2ccccc2C)ccc1N,AC50,[2],36 µM (active)
same,AC50,[3],67.5 µM (active)
same,AC50,[4],12.1 µM (active)
same,outcome,[11],inactive
same,outcome,[13],inactive
O=[N+]([O-])C(Br)(CO)CO,outcome,[5],inactive
same,outcome,[6],inactive
same,AC50,[2],71 µM (active)
same,AC50,[3],72.1 µM (active)
same,outcome,[8],inactive
same,outcome,[4],inactive
same,outcome,[11],inactive
Clc1ccc(C(c2ccc(Cl)cc2)C(Cl)(Cl)Cl)cc1,AC50,[4],12.7 µM (active)
CN(C)C(=O)Nc1ccc(Cl)cc1,outcome,[4],inactive
OCCOCCO,outcome,[5],inactive
same,outcome,[6],inactive
same,outcome,[10],inactive
same,outcome,[8],inactive
same,outcome,[4],inactive
CCCCOC(=O)c1ccccc1C(=O)OCc1ccccc1,AC50,[4],12.6 µM (active)
same,outcome,[11],inactive
CC(C)(O)c1cnn2c(-c3ccc(F)c(-c4c(F)cccc4C#N)c3)cnc2n1,AC50,[2],31.7 µM (active)
same,outcome,[3],inactive
same,AC50,[4],95.8 µM (active)
c1ccc2c(c1)-c1cccc3cccc-2c13,AC50,[4],37 µM (active)
same,outcome,[14],inactive
COC(=O)Nc1nc2ccccc2[nH]1,AC50,[2],3.78 µM (active)
same,outcome,[3],inactive
same,outcome,[4],inactive
CCCCCCCCCCCCCN1CC(C)OC(C)C1 (centres undefined),outcome,[5],inactive
same,outcome,[6],inactive
same,outcome,[10],inactive
same,outcome,[8],inactive
same,outcome,[4],inactive
CS(=O)(=O)NC(=O)c1cc(Oc2ccc(C(F)(F)F)cc2Cl)ccc1[N+](=O)[O-],outcome,[11],inactive
Cc1ccc(N)c(N)c1,outcome,[4],inactive
O=C(O)C1C2CCC(O2)C1C(=O)O (centres undefined),outcome,[11],inactive
CCCCCCCCOC(=O)c1ccc(C(=O)OCCCCCCCC)c(C(=O)OCCCCCCCC)c1,outcome,[4],inactive
CN(C)c1ccc(C(=O)c2ccc(N(C)C)cc2)cc1,outcome,[15],inactive
same,outcome,[4],inactive
CC(C)N(Cc1ccccc1)C(=O)C(C)(C)C,outcome,[2],inactive
same,outcome,[3],inactive
same,AC50,[4],50 µM (active)
O=C1CCCO1,outcome,[2],inactive
same,outcome,[3],inactive
same,outcome,[4],inactive
ClC1=C(Cl)C2(Cl)C3C(Cl)C=CC3C1(Cl)C2(Cl)Cl (centres undefined),outcome,[5],inactive
same,outcome,[6],inactive
same,outcome,[10],inactive
same,outcome,[8],inactive
same,outcome,[4],inactive
c1ccc(C2CO2)cc1 (centres undefined),outcome,[15],inactive

# Source: PubChem BioAssay (EPA / NIEHS)
